PubChem BioAssay

Assay: reversal of MRP1-mediated doxorubicin resistance, pilot screen, H69AR cells, doxorubicin co-treatment (AID 601)
Settings: H69AR cells + 2 uM doxorubicin, CellTiter-Glo, 72 h; measured here: viability with 2 uM doxorubicin; at 10 µM; stronger effect = lower value

First: COc1ccc(-c2noc(COc3ccc4ccccc4c3Br)n2)cc1OC
Second: COc1cccc(OC)c1C(=O)N1CCN(S(=O)(=O)c2ccc(C)cc2)CC1
The viability of the first is lower: 75.5% for the first, 96.7% for the second.

Going from `CC(=O)c1ccc(NC2OC(C)C(O)C(O)C2O)cc1` (stereo not given) to `CC(C)(C)OC(=O)N1CC(O)CC1C(=O)OCC(=O)c1ccc(Cl)cc1` (stereo not given), the viability rises from 89.8% to 90.3%.

Going from `CSc1nc(C)cc(OCC(=O)N2CCOCC2)n1` to `CCc1[nH]nc2c1C(c1cccc(OC(=O)N3CCOCC3)c1)C(C#N)=C(N)O2` (stereo not given), the viability rises from 90.2% to 98.8%.

First: O=C(CCCn1c(=S)[nH]c2ccccc2c1=O)N1CCCCC1
Second: CCOC(=O)N1CCN(C(=O)CN2C(=O)COc3ccc(C)cc32)CC1
The viability of the first is lower: 90.2% for the first, 92.3% for the second.

Going from `CN(C(=O)c1ccccn1)c1nnc(-c2ccncc2)s1` to `CS(=O)(=O)c1ccc2nc(NC(=O)c3cccs3)sc2c1`, the viability falls from 92.8% to 51.4%.

Going from `Cc1csc(SCc2nc3sc4c(c3c(=O)[nH]2)CCC4)n1` to `Cc1nnc(SCc2cc(=O)[nH]c(N3CCCCC3)n2)s1`, the viability rises from 86% to 91.9%.

Compared with `CCC(C)NC(=O)CC1Oc2ccc(C)cc2NC1=O` (stereo not given), `COC(=O)c1cccc(NC(=O)Cc2coc3cc(OC)ccc23)c1` is lower in viability: 94.2% for the first, 78.6% for the second.

First: CCSc1nc(C)nc2c1oc1ccccc12
Second: CCNc1nc(N2CCCCC2)nc(-n2nnc(C(=O)OCC)c2C)n1
The viability of the first is lower: 87.7% for the first, 94.3% for the second.

Compared with `CC1=C(C)[N+](=O)C2CCCCC2N1[O-]` (stereo not given), `CC1CCCCC1NC(=O)C1CCN(C(=O)NC2CCCCC2)CC1` (stereo not given) is higher in viability: 84.6% for the first, 95.3% for the second.

First: O=c1[nH]c2c(s1)C(c1ccco1)C1C3CCC(C3)C1S2 (stereo not given)
Second: COc1ccc(C(=O)N2CCN(S(=O)(=O)c3cc(Cl)ccc3OC)CC2)cc1
The viability of the first is lower: 89.3% for the first, 102% for the second.
